{
  "source": "PubChem BioAssay AID1159580",
  "about": "(chemical genetic matrix, 2015)",
  "assay": "chemical genetic growth profiling, strain panel (AID 1159580);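 further: tested at 20 µM; growth read once vehicle control cultures reached saturation at 30 °C; 1 = growth at the plate median or of vehicle wells; lower values mean less growth of the strain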",
  "details": "S. cerevisiae deletion strains, growth OD",
  "note": "Where “and” joins values, the source holds several entries; their conditions need not be identical. Equal values may be shown once. Screen size: about 5,500 compounds; about 2,000 (36%) were called active. Not shown: some 18% with an inconclusive outcome. This is one part of the list. Unmarked numbers belong to inactive results. No stated cut-off is given here; in the data, active means normalized growth mostly below about 0.91 (no sharp cut-off); inconclusive means no clear call, values can overlap the other calls; inactive means mostly above about 0.92.",
  "data": [
    {"smiles": "O=C1C=CC2=C3c4cc(O)c(O)cc4CC3(O)COC2=C1O", "note": "(centres undefined)", "values": [
      {"measurement": "normalized growth", "setting": "locus YAL013W, strain DEP1, hits give low values", "value": "0.873 (active)"},
      {"measurement": "normalized growth", "setting": "locus YAL021C, strain ccr4, hits give low values", "value": 0.933},
      {"measurement": "normalized growth", "setting": "locus YAL026C, strain drs2, hits give low values", "value": 0.945},
      {"measurement": "normalized growth", "setting": "locus YAL030W, strain snc1, hits give low values", "value": 1.02},
      {"measurement": "normalized growth", "setting": "locus YBL061C, strain skt5, hits give low values", "value": 0.993},
      {"measurement": "normalized growth", "setting": "locus YBR009C, strain hhf1, hits give low values", "value": 0.999},
      {"measurement": "normalized growth", "setting": "locus YBR021W, strain FUR4, hits give low values", "value": 1.04},
      {"measurement": "normalized growth", "setting": "locus YBR023C, strain chs3, hits give low values", "value": 0.949},
      {"measurement": "normalized growth", "setting": "locus YBR171W, strain sec66, hits give low values", "value": 1.06},
      {"measurement": "normalized growth", "setting": "locus YBR229C, strain ROT2, hits give low values", "value": 0.996},
      {"measurement": "normalized growth", "setting": "locus YBR231C, strain swc5, hits give low values", "value": 0.929},
      {"measurement": "normalized growth", "setting": "locus YBR279W, strain paf1, hits give low values", "value": 0.964},
      {"measurement": "normalized growth", "setting": "locus YCL011C, strain gbp2, hits give low values", "value": 1.02},
      {"measurement": "normalized growth", "setting": "locus YCL016C, strain dcc1, hits give low values", "value": 1.01},
      {"measurement": "normalized growth", "setting": "locus YCL029C, strain bik1, hits give low values", "value": 1.04},
      {"measurement": "normalized growth", "setting": "locus YCL061C, strain MRC1, hits give low values", "value": 1.01},
      {"measurement": "normalized growth", "setting": "locus YCL069W, strain vba3, hits give low values", "value": 1.03},
      {"measurement": "normalized growth", "setting": "locus YCR088W, strain abp1, hits give low values", "value": 1.05},
      {"measurement": "normalized growth", "setting": "locus YDL005C, strain med2, hits give low values", "value": 1.06},
      {"measurement": "normalized growth", "setting": "locus YDL035C, strain GPR1, hits give low values", "value": 0.904},
      {"measurement": "normalized growth", "setting": "locus YDL040C, strain nat1, hits give low values", "value": 1.04},
      {"measurement": "normalized growth", "setting": "locus YDL074C, strain BRE1, hits give low values", "value": 0.898},
      {"measurement": "normalized growth", "setting": "locus YDL101C, strain DUN1, hits give low values", "value": 0.946},
      {"measurement": "normalized growth", "setting": "locus YDL134C, strain PPH21, hits give low values", "value": 0.942},
      {"measurement": "normalized growth", "setting": "locus YDL185W, strain tfp1, hits give low values", "value": 0.997},
      {"measurement": "normalized growth", "setting": "locus YDL192W, strain arf1, hits give low values", "value": 0.998},
      {"measurement": "normalized growth", "setting": "locus YDR001C, strain nth1, hits give low values", "value": 1.04},
      {"measurement": "normalized growth", "setting": "locus YDR069C, strain doa4, hits give low values", "value": "0.896 (active)"},
      {"measurement": "normalized growth", "setting": "locus YDR101C, strain arx1, hits give low values", "value": 1.06},
      {"measurement": "normalized growth", "setting": "locus YDR137W, strain rgp1, hits give low values", "value": 0.972},
      {"measurement": "normalized growth", "setting": "locus YDR159W, strain sac3, hits give low values", "value": 1.13},
      {"measurement": "normalized growth", "setting": "locus YDR162C, strain NBP2, hits give low values", "value": "0.789 (active)"},
      {"measurement": "normalized growth", "setting": "locus YDR195W, strain ref2", "value": 1.11},
      {"measurement": "normalized growth", "setting": "locus YDR297W, strain sur2, hits give low values", "value": 1.01},
      {"measurement": "normalized growth", "setting": "locus YDR318W, strain mcm21, hits give low values", "value": 1.01},
      {"measurement": "normalized growth", "setting": "locus YDR334W, strain swr1, hits give low values", "value": 0.992},
      {"measurement": "normalized growth", "setting": "locus YDR335W, strain msn5, hits give low values", "value": 1.01},
      {"measurement": "normalized growth", "setting": "locus YDR388W, hits give low values", "value": 1.03},
      {"measurement": "normalized growth", "setting": "locus YDR392W, strain spt3, hits give low values", "value": 1.03},
      {"measurement": "normalized growth", "setting": "locus YDR502C, strain sam2, hits give low values", "value": 1.01},
      {"measurement": "normalized growth", "setting": "locus YEL003W, strain gim4, hits give low values", "value": 1.01},
      {"measurement": "normalized growth", "setting": "locus YEL037C, strain rad23, hits give low values", "value": 1.01},
      {"measurement": "normalized growth", "setting": "locus YEL061C, strain CIN8 (second series), hits give low values", "value": 1.04},
      {"measurement": "normalized growth", "setting": "locus YEL061C, strain CIN8, hits give low values", "value": 0.964},
      {"measurement": "normalized growth", "setting": "locus YER015W, strain faa2, hits give low values", "value": 0.99},
      {"measurement": "normalized growth", "setting": "locus YER016W, strain bim1, hits give low values", "value": 1.04},
      {"measurement": "normalized growth", "setting": "locus YER110C, hits give low values", "value": 1.05},
      {"measurement": "normalized growth", "setting": "locus YER111C, strain swi4, hits give low values", "value": 1.01},
      {"measurement": "normalized growth", "setting": "locus YER155C, strain BEM2 (second series), hits give low values", "value": 1.03},
      {"measurement": "normalized growth", "setting": "locus YER155C, strain BEM2, hits give low values", "value": 1.05},
      {"measurement": "normalized growth", "setting": "locus YER167W, strain BCK2, hits give low values", "value": 1.06},
      {"measurement": "normalized growth", "setting": "locus YFR010W, strain ubp6, hits give low values", "value": 0.985},
      {"measurement": "normalized growth", "setting": "locus YGL078C, strain dbp3, hits give low values", "value": 1.02},
      {"measurement": "normalized growth", "setting": "locus YGL086W, strain mad1, hits give low values", "value": 1.02},
      {"measurement": "normalized growth", "setting": "locus YGL167C, strain pmr1, hits give low values", "value": 1.03},
      {"measurement": "normalized growth", "setting": "locus YGL173C, strain kem1, hits give low values", "value": 0.947},
      {"measurement": "normalized growth", "setting": "locus YGL227W, strain vid30, hits give low values", "value": 1.06},
      {"measurement": "normalized growth", "setting": "locus YGL240W, strain doc1, hits give low values", "value": 1.11},
      {"measurement": "normalized growth", "setting": "locus YGL248W, strain PDE1, hits give low values", "value": 0.934},
      {"measurement": "normalized growth", "setting": "locus YGL253W, strain hxk2, hits give low values", "value": 0.959},
      {"measurement": "normalized growth", "setting": "locus YGR078C, strain PAC10, hits give low values", "value": 0.957},
      {"measurement": "normalized growth", "setting": "locus YGR135W, strain pre9, hits give low values", "value": 0.985},
      {"measurement": "normalized growth", "setting": "locus YGR229C, strain SMI1, hits give low values", "value": "0.557 (active)"},
      {"measurement": "normalized growth", "setting": "locus YGR252W, strain gcn5, hits give low values", "value": 0.966},
      {"measurement": "normalized growth", "setting": "locus YHR013C, strain ard1, hits give low values", "value": 0.901},
      {"measurement": "normalized growth", "setting": "locus YHR027C, strain rpn1, hits give low values", "value": "0.908 (active)"},
      {"measurement": "normalized growth", "setting": "locus YHR030C, strain SLT2, hits give low values", "value": "0.999 and 0.987"},
      {"measurement": "normalized growth", "setting": "locus YHR079C, strain IRE1 (second series), hits give low values", "value": 1.03},
      {"measurement": "normalized growth", "setting": "locus YHR079C, strain IRE1, hits give low values", "value": 1.01},
      {"measurement": "normalized growth", "setting": "locus YHR094C, strain hxt1, hits give low values", "value": 1.05},
      {"measurement": "normalized growth", "setting": "locus YHR129C, strain ARP1, hits give low values", "value": 0.967},
      {"measurement": "normalized growth", "setting": "locus YHR142W, strain chs7, hits give low values", "value": 0.943},
      {"measurement": "normalized growth", "setting": "locus YHR200W, strain rpn10, hits give low values", "value": 1.03},
      {"measurement": "normalized growth", "setting": "locus YIL066C, strain RNR3, hits give low values", "value": 0.881},
      {"measurement": "normalized growth", "setting": "locus YIL073C, strain SPO22, hits give low values", "value": 0.812},
      {"measurement": "normalized growth", "setting": "locus YIL125W, strain kgd1, hits give low values", "value": 1.01},
      {"measurement": "normalized growth", "setting": "locus YIR030C, strain dcg1, hits give low values", "value": 1.03},
      {"measurement": "normalized growth", "setting": "locus YJL092W, strain hpr5, hits give low values", "value": 1.04},
      {"measurement": "normalized growth", "setting": "locus YJL095W, strain BCK1 (second series), hits give low values", "value": 1.01},
      {"measurement": "normalized growth", "setting": "locus YJL095W, strain BCK1, hits give low values", "value": "0.926 and 1.02"},
      {"measurement": "normalized growth", "setting": "locus YJL115W, strain asf1, hits give low values", "value": 1.05},
      {"measurement": "normalized growth", "setting": "locus YJL129C, strain trk1, hits give low values", "value": 1.09},
      {"measurement": "normalized growth", "setting": "locus YJL134W, strain LCB3, hits give low values", "value": 0.999},
      {"measurement": "normalized growth", "setting": "locus YJL154C, strain vps35, hits give low values", "value": 1.03},
      {"measurement": "normalized growth", "setting": "locus YJL164C, strain tpk1, hits give low values", "value": 0.968},
      {"measurement": "normalized growth", "setting": "locus YJL166W, strain qcr8, hits give low values", "value": 0.995},
      {"measurement": "normalized growth", "setting": "locus YJL168C, strain set2, hits give low values", "value": 1.01},
      {"measurement": "normalized growth", "setting": "locus YJL187C, strain SWE1 (second series), hits give low values", "value": "0.826 (active)"},
      {"measurement": "normalized growth", "setting": "locus YJL187C, strain SWE1, hits give low values", "value": 0.986}
    ]}
  ]
}
